# D1 potentiator: Potentiators of Human D1 Dopamine Receptor: qHTS; HEK293 TREx D1 cells, calcium flux, dopamine EC20 potentiation; D(1A) dopamine receptor (Homo sapiens), P21728; 360,000 tested, 0.036% active; potentiation, % at 10 µM; AID 504651, 2011; in the data active = potentiation above about 30%; note: 0% is about no effect
# D1 antag: Antagonist of Human D 1 Dopamine Receptor: qHTS; D(1A) dopamine receptor (Homo sapiens), P21728; HEK293 TREx D1 cells, calcium flux, dopamine EC80; active compounds read low; activity change, negative = inhibition, % at 10 µM; 360,000 tested, 3.2% active; AID 504652, 2011; in the data active = activity change below about -30%; note: % is set by controls: 0 for no effect and ±100 for the full control effect
#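 HEK293 T-REx cells expressing inducible, force-coupled D1 receptor; no-wash Ca dye, 30–90 min RT. Cmpd → 180 s read at 1 Hz → EC80 DA → 180 s read.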
# TRHR PAM: qHTS for Small Molecule Agonists and Allosteric Enhancers of Human TRH Receptor: Primary Screen for Enhancers; TRHR cells, fluo-8 calcium fluorescence, EC20 TRH enhancement; enhancement, % at 2 µM; 360,000 tested, 0.66% active; in the data active = enhancement above about 30%; note: 0% is about no effect
# Target sequence (P34981 whole entry, looked up): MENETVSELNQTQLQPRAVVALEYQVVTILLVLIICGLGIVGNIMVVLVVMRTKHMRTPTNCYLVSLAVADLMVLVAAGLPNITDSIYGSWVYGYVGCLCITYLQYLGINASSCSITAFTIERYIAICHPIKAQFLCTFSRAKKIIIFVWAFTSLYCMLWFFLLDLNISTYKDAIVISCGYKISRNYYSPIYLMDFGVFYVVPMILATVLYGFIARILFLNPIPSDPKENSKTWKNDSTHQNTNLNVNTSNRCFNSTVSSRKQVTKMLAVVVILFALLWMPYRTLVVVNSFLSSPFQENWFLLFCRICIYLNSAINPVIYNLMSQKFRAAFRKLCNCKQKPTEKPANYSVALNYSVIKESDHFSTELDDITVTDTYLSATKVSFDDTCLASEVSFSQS
#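 TRHR-expressing cells loaded with fluo-8 calcium dye were read kinetically (ex 480/em 530) during compound addition, then stimulated with an EC20 of TRH (10 nM final). Enhancement of the Gq-mediated intracellular calcium response was scored.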
# TRHR agonist: qHTS for Small Molecule Agonists and Allosteric Enhancers of Human TRH Receptor: Primary Screen for Agonists; Thyrotropin-releasing hormone receptor (Homo sapiens), P34981; TRHR cells, calcium flux fluo-8, FDSS agonist mode; activation, % at 2 µM; 360,000 tested, 0.18% active; AID 493084, 2011; note: 0% is about no effect
#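 In this calcium-flux screen, cells bearing human TRHR are dye-loaded with fluo-8, baselined for 10 cycles, then exposed to library compounds; positive kinetic calcium responses during the agonist phase mark hits, with TRH as control.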
# D1 ag: Allosteric Agonists of the Human D1 Dopamine Receptor: qHTS; D(1A) dopamine receptor (Homo sapiens), P21728; HEK293 T-REx D1 cells, calcium flux, agonist mode; activation, % at 2 µM; 360,000 tested, 1% active; AID 504660, 2011; note: 0% is about no effect
#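 Inducible HEK293 T-REx D1 cells, force-coupled to calcium signalling, were plated at 4000 cells/well with tetracycline and held overnight at 30 C. After no-wash calcium dye loading, compound-evoked calcium rise over 180 s flagged agonists.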
# The depositor's hits bear a star; · = not tested or not shown; ! = not active in a repeat. In the library only some 4.7% were active in any assay of this set; here they are far more common. Cut-off read from the data, not from the text of the source, unless noted: active = activation above about 30%; inactive = the rest.
SMILES,D1 potentiator,D1 antag,TRHR PAM,TRHR agonist,D1 ag
O=C(NC(=S)NCc1ccco1)c1ccccc1,-4,-31*,-3,0,2
CC(C)CCNC(=O)c1ccccc1SCC(=O)NC1CCCCCCC1,-4,-22,-10,-2,0
COc1ccc(CCC(=O)NNC(=O)Cn2nc(C)cc2C)cc1,-11,-58*,15,1,4
CC(C)CN(CC(C)C)S(=O)(=O)N1CCC(C(=O)NCc2ccc(F)cc2)CC1,-9,-67*,14,-1,28
Cc1cc(-c2ccc(C)c(S(=O)(=O)NCCCN3CCN(c4ccccc4F)CC3)c2)on1,-22,-67*,-4,0,10
CC(C)c1ccc(C2NC(=O)NC3=C2CCc2ccccc23)cc1 (stereo not given),0,-3,8,-1,3
CC(C)c1ccc(NC(=O)C2Cc3ccccc3N2C(=O)c2ccccc2)cc1 (stereo not given),-1,12,-1,1,2
CCN(c1ccccc1)S(=O)(=O)c1ccc(C(=O)Oc2ccc(C(C)=O)cc2)cc1,-9,-38*,-6,1,24
Cc1cccc(-n2cc(-c3ccccc3)c3c(NC(C)C)ncnc32)c1,3,8,2,0,1
O=C(NC1CCCC1)c1ccc(CS(=O)(=O)c2ccc(Br)cc2)o1,-4,-30*,-3,0,1
CN(C)c1ccc(C2C=C(c3ccc(Cl)cc3OC(F)F)Nc3ncnn32)cc1 (stereo not given),-7,5,-2,17,41*
COc1ccc(NC(=O)c2cc3c(s2)-c2c(C)cccc2OC3)cc1Cl,-4,-11,50*,1,1
CCCN(CCC)CCCNC(=S)Nc1ccc2nc3n(c(=O)c2c1)CCCCC3,-10,-30*,2,0,0
Cc1ccc(-c2cn3cccc(C)c3n2)cc1,3,-4,3,-2,2
COc1ccc(N(CC(=O)NC2CCCC2)C(=O)c2ccc(C)s2)c(OC)c1,14,-21,1,0,2
COc1ccc(Cl)c(N2CCN(CCCNC(=O)Nc3ccc(C)cc3)CC2)c1,-21,-60*,7,-1,29
O=c1cc(O)c2sc3nc(-c4ccccc4)cc(C(F)(F)F)c3c2[nH]1,-8,-2,2,0,56*
COc1ccc(N(C(C)C(=O)NCCSCc2cccc(Cl)c2)S(C)(=O)=O)cc1 (stereo not given),-10,-7,4,-1,3
Cc1onc(-c2ccccc2)c1C(=O)OCC(=O)NC(C)c1ccc(Cl)cc1 (stereo not given),·,-10,-3,4,71*
Cc1ccc(CNC(=O)C(=O)NCC(c2cccs2)S(=O)(=O)c2cccs2)cc1 (stereo not given),-3,·,-2,0,2
CN(C)CCC=C1c2ccccc2C=Cc2ccccc21,-5,-100*,9,1,13
Cn1c(=O)cc(Nc2ccccc2)[nH]c1=O,-3,13,24,1,3
N#Cc1cc2c(nc1SCc1cccc(Cl)c1)CCCCC2,-3,-39*,2,0,2
COc1ccccc1N1CCN(CCCNC(=O)c2cnn(-c3ccc(C)c(C)c3)c2C2CCN(C(=O)OC(C)(C)C)CC2)CC1,-6,3,7,0,4
c1ccc(-c2nc3ccccc3[nH]2)cc1,2,3,13,0,0
SMILES,D1 potentiator,D1 antag,TRHR PAM,TRHR agonist,D1 ag
CC(C)(C)C(=O)Nc1ccc2nc(SCCOc3ccccc3Cl)sc2c1,3,-1,7,-1,30*
COc1ccc(CNC(=O)c2cnc(N(C)C)nc2)cc1,0,-1,1,1,2
COC(=O)Nc1ccc(SCC(=O)c2ccc(Cl)cc2)cc1,2,-32*,-3,1,2
Cc1ccccc1Cn1c(COc2ccc(Cl)cc2)nc2ccccc21,-3,-65*,3,-1,62*
COC(=O)c1c(C)[nH]c(C(=O)C(C)OC(=O)C2CC(=O)N(c3ccc(C)cc3)C2)c1C (stereo not given),·,-1,-5,0,26
CCN(CCCNC(=O)CN1N=C(c2ccccc2)CCC1=O)c1cccc(C)c1,-1,13,5,-1,-4
FC(F)(F)c1cccc(Nc2c3c(nc4ccc(Cl)cc24)CCC3)c1,-1,-32*,-6,2,5
COc1cc(OC)c(NC(=O)CSc2nccn2C)cc1Cl,-4,5,9,1,0
CCc1c(C)sc(NC(=O)CN2CCN(C(=O)c3ccco3)CC2)c1C(=O)OC,-8,4,-1,0,59*
CCc1cccc(NC(=O)CN(C)S(=O)(=O)c2ccc3c(c2)n(C)c(=O)c(=O)n3C)c1,-4,3,-8,-1,2
O=C(NCCN1CCOCC1)c1ccc(Cl)c(S(=O)(=O)N2CCCCC2)c1,7,-36*,0,0,3
COc1ccccc1Cn1c(C2CC(=O)N(c3ccccc3OC)C2)nc2ccccc21 (stereo not given),-3,19,-6,0,-1
Cc1ccc(N2CC(c3nc4ccccc4n3CCC3CCCCC3)CC2=O)cc1 (stereo not given),2,7,3,1,1
COC(=O)c1ccc(CSCc2ccc(C#N)cc2)cc1,-12,-35*,-11,-1,8
CCc1ccccc1NC(=O)CSc1nc2c(oc3ccccc32)c(=O)n1-c1ccccc1,2,-10,0,0,4
CC(C)(C)OC(=O)N1CCC(c2c(C(=O)NCc3ccccn3)cnn2-c2ccccc2)CC1,-1,-2,-16,-1,1
COc1ccc(Cn2c(C(=O)O)c(CNCCc3cccs3)c3ccc(C)cc32)cc1,3,9,3,0,-1
CCN1CCN(c2cc(C)c3cc(NC(=O)c4cccc(Cl)c4)ccc3n2)CC1,-1,7,6,0,4
COc1ccc(OC)c(NC(=O)Cc2c(C(=O)O)n(C)c3ccc(C)cc23)c1,4,3,2,-1,2
Cc1cc(C)c(C)c(S(=O)(=O)N2CCN(C(=O)CNC(=O)c3ccco3)CC2)c1C,-4,-25,1,-1,0
O=c1c2cc(NC(=S)NC3CCCC3)ccc2nc2n1CCCCC2,-5,13,4,0,2

# Assay outcomes as filed in PubChem.
